Among all 420,000 compounds or so, about 50,000 (12%) were called active. A call without a number means that no potency is given here. Inconclusive results (about 26%) are left out. Calls come from the whole dose curve; as a rule, active = well fitted inhibition curve with a large enough effect; inconclusive = small, poorly fitted or top-dose-only effect; inactive = flat fitted curve, though single readings scatter. For the sample, actives were picked, then their nearest neighbours and some compounds at random. Where a SMILES comes first, the peptide text is derived from it. [ ]: non-standard residue; d: D form. ξ: configuration not given here. ξM = CSCCC(N)C(=O)O
Potency is the fitted concentration of half-maximal effect.

A short description of this test: qHTS for Inhibitors of human tyrosyl-DNA phosphodiesterase 1 (TDP1): qHTS in cells in presence of CPT. Note: nearly all actives have a fitted effect of over 55% in size. As to conditions: chicken DT40 Tdp1-/-;hTDP1 cells + 20 nM CPT, ATP luminescence, 48 h; series mostly up to 46.2 µM. The procedure, abridged:
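Cell growth measured by CellTiter-Glo luminescence after a minimum 48 h, 37 C compound exposure with 20 nM CPT in Tdp1-knockout DT40 cells stably expressing hTDP1, seeded 400/well; qHTS titration format.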
Take `O=C(NCc1cc(F)cc(C(F)(F)F)c1)C1CCC(=O)N(C2CCCC2)C1` (stereo unspecified): the Potency result was “inactive”.
The result for `C#CCOCCOCCOCCNc1nc(N2CCOCC2)nc(N2CCN(C(=O)[C@H](Cc3ccc(O)cc3)n3cc(CCO)nn3)CC2)n1` reads “inactive”; that for `O=C(Cc1ccccc1)Nc1ccc(C(=O)Nc2ccccc2C(=O)O)cc1`, “inactive”; that for `CN(C)CCN1CCN(c2cc(-c3cccc(Cl)c3)nc3ccnn23)CC1`, “inactive”.
Next, `CCN(CC)S(=O)(=O)c1ccc(-c2cn3ccc(C)cc3n2)cc1`: “inactive”; `COc1ccc(OC)c(S(=O)(=O)n2c([N+](=O)[O-])cnc2C)c1`: “inactive”.
Take `COc1ccc(N2CC(C(=O)NCCS(=O)(=O)N3CCN(c4ccccc4)CC3)CC2=O)cc1` (stereo unspecified): the Potency entry was “inactive”.
Next, `COC(=O)c1ccc(NC(=O)c2cc(Cl)ccc2OC)cc1`: “inactive”; `O=C(Cc1ccc([N+](=O)[O-])cc1)NCCc1ccc2c(c1)OCO2`: “inactive”.
Next, `CC(CC(=O)Nc1ccc(F)cc1F)S(=O)(=O)c1ccc2c(c1)NC(=O)CO2` (stereo unspecified): “inactive”; `CCN(CC)c1ccc(/C=N/NC(=O)c2cnccn2)c(O)c1`: 5.17 µM (active).
Consider `COCCNc1nc(-n2nc(C)cc2C)nc2sc3c(c12)CCCC3`, for which the Potency was 3.66 µM (active).
Take `CCc1nonc1NC(=O)c1oc2ccc(Cl)cc2c1C`: the Potency entry was “inactive”.
The result for `CC(=O)N1CC(C)c2scc(C)[n+]2-c2ccccc21` (stereo unspecified) reads “inactive”; that for `CC(C)CC(COCc1ccc(Cl)cc1)N1CCN(C(=O)c2ccc(C(F)(F)F)cc2)CCC1=O` (stereo unspecified), 14.6 µM (active); that for `Cc1cccc(NC(=O)CN2CCN(CC(=O)NCC3(N4CCCCC4)CCCCC3)CC2)c1C`, “inactive”.
With `COc1ccc(C)cc1N(C(=O)Cn1nnc(-c2ccc(C)o2)n1)C(C(=O)NC1CCCC1)c1ccncc1` (stereo unspecified), the Potency entry was “inactive”.
The result for `O=C(COC(=O)c1cccc(Cl)c1)NC1CCCCCCC1` reads “inactive”.
Consider `O=C(Cc1ccccc1)NNS(=O)(=O)c1ccc([N+](=O)[O-])cc1`, for which the Potency result is “inactive”.
Next, `Cc1nn(Cc2ccc(F)cc2)c(C)c1NC(=O)c1cc(CC(C)C)on1`: 20.6 µM (active); `Cc1ccc(S(=O)(=O)Nc2nc(C)cc(-n3nc(C)cc3C)n2)cc1`: “inactive”; `CC(C)Cn1cnc2c1c(=O)n(CC(=O)NN)c(=O)n2Cc1ccccc1`: “inactive”.
The result for `O=S(=O)(NCCS(=O)(=O)N1CCN(c2ccccc2)CC1)c1ccc(Cl)cc1` reads “inactive”; that for `COC(=O)[C@@H]1CC2=CC(=O)CC[C@]2(C)[C@@]23O[C@@H]2C[C@@]2(C)[C@@H](CC[C@@]24CCC(=O)O4)[C@H]13`, “inactive”.
Next, `CCOC(OCC)c1ccc(/C=C\c2nccc(N)n2)cc1`: “inactive”; `O=C(CN1CCN(S(=O)(=O)c2cccc(Cl)c2)CC1)N1CCCCC1`: “inactive”; `CSc1cccc(NC(=O)CSc2ccccc2)c1`: “inactive”.
As to `CCOC(=O)c1c(C)[nH]c(C2=NNC(=NC(C)COC)SC2)c1C` (stereo unspecified), the Potency was 20.6 µM (active).
Next, `C/C(=C/C(=O)N1CCN(C)CC1)C(=O)O`: “inactive”; `Cc1cc(C)c(CN2CCN(C(=O)Cn3ccc(NC(=O)OCc4ccccc4)nc3=O)CC2)c(C)c1`: 5.17 µM (active).
Next, `CCCC(=O)NC(C)C(c1cccs1)N1CCN(c2ccccc2)CC1` (stereo unspecified): “inactive”; `CCCCOc1ccc(C(=O)NN2CCN(C)CC2)cc1`: “inactive”.
Next, `O=Cc1c(NCCCN2CCCC2=O)c2ccccc2[nH]c1=O`: “inactive”; `Cc1ccccc1C(=O)NC(=S)Nc1ccc(N2CCN(C(=O)c3ccccc3)CC2)cc1`: 10.3 µM (active).
On to `Cc1cc2oc(=O)cc(CN3CCN(S(=O)(=O)c4cccs4)CC3)c2cc1C(C)C`, for which the Potency was 23.1 µM (active).
Next, `CCC(=O)N1CCc2cc(S(=O)(=O)CCC(=O)N3CCN(c4ccccc4F)CC3)ccc21`: “inactive”; `Oc1c(Cl)cc(Cl)cc1/C=N/c1ncn[nH]1`: “inactive”.
Next, `COc1ccc(-c2cc(C(=O)NCc3ccco3)no2)cc1OC`: “inactive”; `Cc1cccc(N2C(=O)c3ccc(C(=O)Nc4cccc(C(=O)O)c4)cc3C2=O)c1`: “inactive”; `O=[N+]([O-])c1ccc(N=NNc2ccc([N+](=O)[O-])cc2)cc1`: “inactive”.
Next, `O=C(Cn1cnc2ccccc2c1=O)NNC(=O)c1ccccc1F`: “inactive”.
Consider `C[C@@H]1CC2=C(C(=O)OC(C)(C)O2)[C@@H](C2CC2)O1`, for which the Potency result is “inactive”.
The result for `COc1ccc(C(=O)Nc2cccc(/C=C(/CCC(=O)O)c3nc4ccccc4s3)c2)cc1` reads “inactive”; that for `CO/N=C(\C(=O)N[C@@H]1C(=O)N2C(C(=O)O)=CCS[C@H]12)c1csc(N)n1`, “inactive”.
Next, `Fc1ccccc1N=C1Nc2cccc3cccc1c23`: “inactive”; `COC(=O)c1ccc(COC(=O)c2cnccn2)cc1`: “inactive”.
The result for `Cc1c(NC(=S)NC(=O)CCc2ccccc2)c(=O)n(-c2ccccc2)n1C` reads “inactive”; that for `CCc1ccc(-c2nn(-c3ccccc3)cc2CSC(=N)N)cc1`, 16.4 µM (active); that for `CN(CCc1ccccc1)C(=O)c1cccc(NC(=O)Cc2cccc(NC(=O)C3CCCN(C(=O)CCc4ccccc4)C3)c2)c1` (stereo unspecified), 14.6 µM (active).
In the case of `O=C(C[C@H]1C[C@H](C(=O)N2CCOCC2)[C@@]2(CCC3CCCC3)c3[nH]c4ccc(Cl)cc4c3CCN2C1=O)NCc1ccco1`, the Potency is 20.6 µM (active).
The result for `Cc1cc(C(=O)CCC(=O)NNC(=O)c2ccccc2O)c(C)s1` reads “inactive”; that for `COc1ccccc1NC(=O)CSc1nnc(CNC(=O)c2ccccc2F)o1`, “inactive”.
`COc1ccc(-n2c(=O)c3sc4ccccc4c3n(CC(=O)Nc3cccc(C)c3)c2=O)cc1`: the Potency entry is “inactive”.
Next, `O=C1c2ccccc2C2=Nc3ccccc3SC(c3ccccc3F)C12` (stereo unspecified): 14.6 µM (active).
In the case of `CN(Cc1ccccc1Cl)C(=O)C1CCC(=O)N(CCc2cccc(F)c2)C1` (stereo unspecified), the Potency result was “inactive”.
Next, `CCn1cc(CN2CCC(n3nccc3NC(=O)CCCc3ccccc3)CC2)c(C)n1`: “inactive”; `CC(=O)c1c(-c2ccccc2)c2ccccc2[nH]c1=O`: “inactive”.
As to `O=C(NC(Nc1nc2ccc([N+](=O)[O-])cc2s1)(C(F)(F)F)C(F)(F)F)c1ccccc1`, the Potency was 0.461 µM (active).
Next, `CC1(C)CC(=O)C=C(c2cccc3c2Oc2ccccc2S3)C1`: “inactive”; `O=C(c1cccc([N+](=O)[O-])c1)N1CCN(C(=O)c2ccco2)CC1`: “inactive”; `Cc1ccc(CNC(=O)CC(NC(=O)c2ccccc2)c2ccccc2)cc1` (stereo unspecified): “inactive”.
Turning to `O=C(NCCCCCCCCCNC(=O)C(F)(F)F)C(F)(F)F`, the Potency entry is “inactive”.
Next, `CCOC(=O)c1c(-c2ccccc2)oc2ccc(OCC(=O)NN)cc12`: “inactive”.
Next, `CC1(C(=O)NS(=O)(=O)c2cccc(F)c2)CCN1C(=O)c1cccc2ccccc12` (stereo unspecified): “inactive”; `O=C(O)C1=C(C(=O)O)C2CCC1C2`: “inactive”.
Next, `CCCCN(C(=O)c1ccc2ccccc2c1)c1c(N)n(CCCC)c(=O)[nH]c1=O`: “inactive”; `COc1ccc(Cl)cc1NS(=O)(=O)c1cccc(C(=O)NCC2CCCO2)c1` (stereo unspecified): “inactive”.
Consider `Cc1cc(C(=O)N/N=C\C(Br)=C\c2ccccc2)c(C)o1`, for which the Potency is 8.2 µM (active).
Next, `COc1ccc(C2CC(=O)Oc3ccc(C(C)(C)C)cc32)cc1` (stereo unspecified): “inactive”; `CCc1nnc(NC(=O)CSc2nc3ccccc3c(=O)n2CCCOC)s1`: “inactive”; `CSc1ncc(C(=O)Nc2ccc(C)cc2C)c(C)n1`: “inactive”.
Consider `COc1ccccc1C(=O)NCCC(=O)N(C)Cc1cccnc1`, for which the Potency result was “inactive”.
Next, `C[C@@H]1CN([C@@H](C)CO)S(=O)(=O)c2ccc(-c3ccc(C(=O)N(C)C)cc3)cc2O[C@@H]1CN(C)Cc1ccccc1C(=O)O`: “inactive”.
The result for `Clc1ccc(-c2ncc3ccccn23)c(Cl)c1` reads “inactive”.
The result for `CCOc1ccc(C(=O)Nc2c3c(nn2-c2ccccc2)CS(=O)(=O)C3)cc1` reads “inactive”; that for `COc1ccc(-c2nc3sc(CCNC(=O)C(C)(C)C)c(C)n3n2)cc1`, 29.1 µM (active); that for `COC(=O)CNC(=O)C(CCSC)NC(C)=O` (stereo unspecified) (Ac-[ξM]-Gly-OMe), “inactive”.
As for `O=C(Nc1cccnc1)c1cc(Cl)ccc1Cl`, the Potency result is “inactive”.
Next, `CCCCCCCN=C(C)c1ccccc1O`: “inactive”; `CCOc1ccc(C(C(=O)NCCOC)N(CCOC)C(=O)CCC(=O)Nc2ccccn2)cc1` (stereo unspecified): “inactive”; `Cc1ccc2[nH]cc(CCNC(=O)C3CCCCC3)c2c1`: “inactive”.
The result for `Cc1ccc(NC(=O)CSc2nc3c([nH]c4ccccc43)c(=O)n2-c2ccccc2)cc1Cl` reads 11.6 µM (active); that for `CN(CC(=O)NC1CCCC1)S(=O)(=O)c1cnc[nH]1`, “inactive”; that for `COc1ccc(CNC(=O)CN2C(=O)c3ccccc3S2(=O)=O)cc1`, “inactive”.
Next, `CCn1c(SCC(=O)c2ccc(Cl)s2)nnc1-c1cccs1`: “inactive”; `Cc1cn(C2CC(O)C(CO)O2)c(=O)n(CCCc2ccccc2)c1=O` (stereo unspecified): “inactive”.
`O=C(COc1cc2oc(=O)c3c(c2cc1Cl)CCC3)NCCCN1CCOCC1`: the Potency result was “inactive”.
The result for `O=C(Nc1ccccc1Cl)N1CCC(CN2CCCCC2)CC1` reads “inactive”; that for `CCc1ccc(-n2c(SCc3cc(=O)n4cc(Br)ccc4n3)nc3[nH]ncc3c2=O)cc1`, 23.1 µM (active).
Next, `COc1ccc(NC(=O)CSc2nnc(-c3nnn(-c4ccc(F)cc4)c3C)o2)cc1`: “inactive”; `CCn1c(CC(=O)Nc2ccccc2C)nnc1SCC(=O)NC1=NCCS1`: “inactive”.
On to `O=C(CCC1CCCC1)N=C1SC2CS(=O)(=O)CC2N1Cc1ccccc1` (stereo unspecified), for which the Potency entry was “inactive”.
Next, `C/C=C/NNC(=O)Cc1ccc(OC)cc1`: 3.55 µM (active).
The result for `O=C(NCc1ccccn1)c1cc(Br)ccc1Cl` reads “inactive”; that for `O=C(c1ccccc1)c1cc(-c2ccccn2)c(N2CCOCC2)s1`, “inactive”; that for `COc1ccc(COC(=O)NC(C(=O)O)c2ccccc2)cc1` (stereo unspecified), “inactive”.
Next, `Cc1ccc(Cn2cc(CCC(=O)NCc3ccc(OC(C)C)cc3)c3ccccc32)cc1`: 23.1 µM (active); `Cc1cc(C)nc(SCc2nnc(SCC(=O)Nc3ncc(C)s3)n2Cc2ccco2)n1`: “inactive”.
On to `NS(=O)(=O)c1cccc(NC(=O)CC23CC4CC(CC(Br)(C4)C2)C3)c1`, for which the Potency entry is “inactive”.
Regarding `O=C(Nc1ccccc1)Nc1ccc(C(F)(F)F)cn1`, the Potency entry is “inactive”.
Next, `CCOC(=O)c1c(C)oc2ccc(N(C(=O)c3ccncc3)S(=O)(=O)c3ccc(CC)cc3)cc12`: 5.8 µM (active).
With `Cc1cc2nc(-c3ccco3)c(Cc3cccc(F)c3)n2c(C)c1Br`, the Potency was 16.4 µM (active).
Next, `CCCOc1ccc(C2NC(=O)NC(c3ccccc3)=C2C(C)=O)cc1OCC` (stereo unspecified): 23.1 µM (active).
The result for `COc1cccc(NC(=O)CN(C)C(=O)c2cc(C3CC3)nn2-c2ccccc2)c1` reads “inactive”.
Next, `CCn1cc(C(=O)NCCO)c(=O)c2cc(F)c(N3CCN(C)CC3)cc21`: “inactive”; `CC1CC(C)CN(S(=O)(=O)c2ccc(C(=O)NN3CCOCC3)cc2)C1` (stereo unspecified): “inactive”.
